Peg3 prom inh-1: Peg3 promoter-driven luciferase inhibitors, primary screen, cell-based, HeLa, luciferase luminescence; HeLa PEG-Prom luciferase reporter, overnight; inhibition, % at 20 µM; 360,000 tested, 1.7% active;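 active = inhibition of at least 50% at 20 µM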
MITF TRPM1 inh: inhibitors of MITF-dependent TRPM1 promoter reporter, primary screen, cell-based, SK-MEL-5, single point, luciferase. 330,000 tested, 0.83% active. SK-MEL-5 TRPM1 promoter luciferase, 24 h. inhibition, % at 12.5 µM;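 active = mean inhibition across replicates of 60% or more, whatever share of single replicates reaches that level; inconclusive = some that reach 60%, reason not given; inactive = mean inhibition across replicates below 60%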
KKLEB tox: cytotoxicity in KKLEB CF airway cells, primary screen, cytotoxicity control for CF NF-kB inhibitor project, cell-based, uHTS, fluorescence assay plates | KKLEB CF airway cells viability, ATPlite luminescence, overnight; active compounds read low; cells stimulated with P. aeruginosa culture filtrate | activity change (cytotoxicity), % at 5 µM | AID 602141, 2011 | 360,000 tested, 0.36% active;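 active = corrected activity change at or below -50% at 5 µM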
CF NFkB block: inhibitors of PAF-induced NF-kB signaling, primary screen, cell-based, GFP fluorescence, uHTS | KKLEB NF-kB-GFP reporter, GFP fluorescence overnight | inhibition, % at 5 µM | 360,000 tested, 0.86% active;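 active = at least 50% inhibition at 5 µM, scaled per plate between neutral and stimulator controls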;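 note: PAF is a Pseudomonas aeruginosa culture filtrate used as stimulus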
HIF-2a block: HIF-2a reporter inhibitors, primary screen, luminescence, 786-0 RCC cells; inhibition, % at 18.8 µM; 360,000 tested, 0.72% active; 786-0 RCC cells HIF-2a reporter, luciferase luminescence, overnight;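 active = inhibition of the luminescence signal of 40% or more relative to plate controls, in a single-dose primary screen at 18.75 µM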
Shn3 3UTR inh: reduction of Shn3 3'UTR firefly luciferase signal, primary screen, Schnurri-3 inhibitor project, cell-based, Clone20 osteoblasts, set 2 | AID 588674, 2011 | Clone20 osteoblast Shn3 3'UTR firefly luciferase, 24 h | 360,000 tested, 0.52% active | inhibition, % at 12.5 µM;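 active = mean inhibition of at least 75% with every replicate also reaching 75%; inconclusive = mean inhibition at least 75% but some replicate below; inactive = mean inhibition below 75%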
Peg3 prom inh-2: Peg3 promoter reporter inhibitors, retest, confirmation, cell-based, HeLa, luciferase reporter, single concentration | shares compounds with Peg3 prom inh-1 | HeLa PEG-Prom luciferase reporter, luminescence, overnight | inhibition, % at 20 µM | 1,300 tested, 84% active | AID 602417, 2012;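 active = at 20 µM dose, 40% or more inhibition averaged across four replicates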
Hits are given with their value; - = inactive; ? = inconclusive; . = no result shown; ! = not confirmed by another sample. Sampled rows, rich in hits. Any-hit rate of the full collection: about 2.8%.

SMILES | Peg3 prom inh-1 | MITF TRPM1 inh | KKLEB tox | CF NFkB block | HIF-2a block | Shn3 3UTR inh | Peg3 prom inh-2
COc1ccc(C(O)C(CN2CCOCC2)c2ccccc2)cc1F (stereo not drawn) | - | - | - | - | - | - | .
Cc1ccc(-n2c(N)c(C(=O)Nc3c(C)n(C)n(-c4ccccc4)c3=O)c3nc4ccccc4nc32)cc1 | 76 | - | - | - | - | - | 51
Cc1cc(Sc2ncnc(N)c2[N+](=O)[O-])ncn1 | 106 | 78 | - | 66 | - | 99 | 100
COc1ccc(/C=C2\SC(=S)N(CC(=O)NC3C=CS(=O)(=O)C3)C2=O)cc1 (stereo not drawn) | - | - | - | - | - | - | .
CCCCCc1cc(=O)oc2c(C(CCN(CC)CC)c3ccc(N(C)C)cc3)c(OC)cc(OC)c12 (stereo not drawn) | 100 | 89 | - | - | - | - | .
CCCCCCCNC(=O)C1(CC2CC(c3ccccc3)=NO2)CCNCC1 (stereo not drawn) | 94 | - | - | - | - | - | 79
CCCCC(=O)NC(c1ccc(OC)c(OC)c1)c1c(O)ccc2ccccc12 (stereo not drawn) | - | - | - | - | - | - | .
CC(=O)Nc1cccc(-c2cc(NC=O)c3ncc(-c4ccc(C(C)=O)cc4)n3c2)c1 | 54 | . | - | - | - | - | 56
CC(C)(C)OC(=O)NCCCCCNC(=O)c1[nH]cnc1C(=O)N[C@@H](Cc1ccccc1)C(=O)OC(C)(C)C | 51 | - | - | - | - | - | -
COc1cc(CNC(C)C23CC4CC(CC(C4)C2)C3)ccc1OCC(=O)NC(C)(C)C (stereo not drawn) | 72 | - | - | - | - | - | .
CN(C)CCNC(=O)/C(=C/c1ccc(-c2ccc(Cl)cc2)o1)NC(=O)c1ccccc1 | 100 | 66 | - | - | - | - | 97
O=C(C[C@@H]1C/C=C\C[C@@H](Cc2ccc(F)cc2)C(=O)OC[C@@H](Cc2ccccc2)NC1=O)N[C@H](CO)Cc1ccccc1 | 63 | - | - | - | - | - | -
COc1cc(C(=O)Nc2ccc(N3CCCS3(=O)=O)cc2)c([N+](=O)[O-])cc1OC | - | - | - | - | - | - | .
Cc1nc2c(-c3ccc(Cl)cc3)c(C)[nH]n2c(=O)c1Cc1ccccc1 | 59 | - | - | - | - | - | 67
CCNc1nc(N)nc(-c2cc(Cl)ccc2O)n1 | 101 | - | - | 88 | - | - | -
Cc1ccc(CNC(=O)CN(C)C2=NS(=O)(=O)c3ccccc32)cc1 | - | - | - | - | - | - | .
CC1(C)CC(NC(=O)c2cccc(S(=O)(=O)N(Cc3ccccc3)c3ccccc3)c2)CC(C)(C)N1 | 84 | - | - | - | - | - | 92
COc1cccc(NC(=S)N(CCCN2CCCC2)Cc2cccn2Cc2ccc(Cl)cc2)c1 | - | - | - | - | - | - | .
O=C(N/N=C/c1cccs1)c1cncc(Br)c1 | - | - | - | - | - | - | .
O=C1c2ccccc2C(=O)N1CCN1CCCCC1 | - | - | - | - | - | - | .
CC(=O)c1ccc(Nc2cc(C)nc3ccc(C)cc23)cc1 | 82 | - | - | - | - | - | 87
COC(=O)C[C@@H]1C=C[C@H](NC(=O)c2ccccc2)[C@@H](CO)O1 | . | . | . | . | - | . | .
O=C(/C=C\c1ccccc1OC(=O)c1ccccc1F)c1cc2ccccc2o1 | - | - | - | - | - | - | .
O=C(C[C@H]1C[C@H](C(=O)N2CCCCC2)[C@@]2(CCc3ccccc3)c3[nH]c4ccc(Cl)cc4c3CCN2C1=O)NCCN1CCOCC1 | 80 | - | - | - | - | - | -
Cc1nc(N2CCN(c3ccccn3)CC2)c2c(C)c(C(=O)Nc3ccccc3F)sc2n1 | 73 | - | - | - | - | - | 66
SMILES | Peg3 prom inh-1 | MITF TRPM1 inh | KKLEB tox | CF NFkB block | HIF-2a block | Shn3 3UTR inh | Peg3 prom inh-2
COc1ccc(CC(N)c2csc(NC(=O)Nc3cc(OC)ccc3OC)n2)cc1 (stereo not drawn) | 94 | . | - | - | - | - | 96
COc1ccc(C2(OC)Oc3cc(OC)ccc3C(=O)C2(O)OC)cc1 (stereo not drawn) | - | - | - | - | - | - | .
CC1=CC2=NC(=O)/C(=C\c3cc(C)n(-c4ccc(F)cc4)c3C)C(=N)N2O1 | - | - | - | - | - | - | .
O=C(/C=C/c1ccccc1)Nc1cccc(C(=O)O)c1 | 85 | 99 | - | - | 87 | - | 77
CN1CCN(Cc2nc3ccccc3c(=O)n2Cc2nc(-c3ccccc3F)cs2)CC1 | - | - | - | - | - | - | .
COCCCN(C(=O)c1ccco1)c1nc(-c2ccc(OC)cc2)cs1 | - | - | - | - | - | - | .
COc1ccc(CN2CC(C(=O)N3CC(C)CC(C)C3)CC2=O)cc1 (stereo not drawn) | - | - | - | - | - | - | .
O=C1N[C@@H](c2ccccc2)COC(=O)[C@@H](Cc2ccc(F)cc2)CC/C=C/C[C@H]1CC(=O)N(CCO)Cc1ccccc1 | 52 | - | - | - | - | - | 47
NC(Cc1ccc(Cl)cc1)c1csc(Nc2ccc(S(N)(=O)=O)cc2)n1 (stereo not drawn) | - | . | - | - | - | - | .
CC(C)(C)OC(=O)[C@H](Cc1ccccc1)NC(=O)c1[nH]cnc1C(=O)Nc1ccc(Cl)cc1 | 85 | - | - | - | - | - | -
CC(NC(=O)C(=O)NCCC1=CCCCC1)c1ccccc1 (stereo not drawn) | - | - | - | - | - | - | .
N=c1n(CC(=O)c2ccc([N+](=O)[O-])cc2)c2ccccc2n1Cc1ccccc1 | 66 | 85 | - | - | - | - | 42
Cn1nc(C(C)(C)C)cc1C(=O)N1CCCC(c2cc(C(=O)Nc3ccccc3Cl)no2)C1 (stereo not drawn) | - | . | - | - | - | - | .
CC(C)NS(=O)(=O)c1ccc(NC(=O)C(C)OC(=O)C2CCC2)cc1 (stereo not drawn) | - | - | - | - | - | - | .
CC1=CC(=O)C(Sc2ccc(C)cc2)=CC1=O | 60 | . | - | 80 | - | - | .
CCc1ccc(OCCNc2cc(N3CCNC(C)C3)ccc2[N+](=O)[O-])cc1 (stereo not drawn) | 100 | 79 | - | - | - | 89 | 100
Cc1ccc(C(=O)N/C(=C\c2ccc(-c3cccc([N+](=O)[O-])c3)o2)C(=O)NCCCN(C)C)cc1 | 87 | - | - | - | - | - | 93
CCOC(=O)CNC(=O)CSc1nc(C(C)C)nc2c1cnn2-c1ccccc1 | - | . | - | - | - | - | .
CCO[C@@H]1OC(C(=O)N2CCN(Cc3ccccc3)CC2)=C[C@H](c2coc3ccccc3c2=O)[C@H]1CCCO | . | - | . | . | . | - | .
